Hit rate of the full screen: of about 390,000 compounds, about 1,400 (0.36%) were called active. Roughly 2% stayed inconclusive and do not appear here. Calls follow the shape of the dose curve; as a rule, active = well fitted inhibition curve with a large enough effect; inconclusive = small, poorly fitted or top-dose-only effect; inactive = no such curve, though single readings can be large or run the other way. Shown is part of a subset that was picked to be rich in actives. A call without a number means that no potency is given here.
The molecules below were run against Flap endonuclease 1 (Homo sapiens) (UniProt P39748) (assay: qHTS Assay for the Inhibitors of Human Flap endonuclease 1 (FEN1).). Conditions: Recombinant FEN1 flap cleavage, fluorescence, 15 min; series mostly up to 114 µM.
Sequence of Flap endonuclease 1 (Homo sapiens) (P39748 whole entry, looked up, the tested form may be a part): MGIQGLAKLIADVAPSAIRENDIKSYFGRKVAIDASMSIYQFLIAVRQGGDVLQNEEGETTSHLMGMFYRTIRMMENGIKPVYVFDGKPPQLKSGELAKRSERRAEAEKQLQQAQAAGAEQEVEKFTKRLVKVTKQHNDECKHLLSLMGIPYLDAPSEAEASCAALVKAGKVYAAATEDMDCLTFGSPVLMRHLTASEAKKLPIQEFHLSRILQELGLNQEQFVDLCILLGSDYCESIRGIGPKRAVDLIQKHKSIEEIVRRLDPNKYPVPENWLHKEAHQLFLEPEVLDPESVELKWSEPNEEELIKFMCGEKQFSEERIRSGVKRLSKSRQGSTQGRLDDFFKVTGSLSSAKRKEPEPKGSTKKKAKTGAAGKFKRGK
From the text: The major human flap endonuclease FEN1 is an efficient structure-specific enzyme that recognizes and cleaves a 5'-unannealed DNA flap. It belongs to the RAD2 family nucleases, which are involved in DNA metabolism and are highly conserved in prokaryotes and eukaryotes. FEN1 is a key enzyme in DNA replication, repair and maintenance of genomic stability. 5'-flap removal by FEN1 is critical for Okazaki fragment processing during lagging strand DNA synthesis, long-patch base excision repair (LP BER), and regulating or facilitating recombination events. […] Deletion of the yeast FEN1 gene, i.e. rad27, results in an increased frequency of short DNA (3-32 bp) repeats, micro- and mini-satellite formation, trinucleotide repeat expansion, spontaneous recombination events, and a severe growth defect in association with cell cycle arrest in late S/G2 phase. […] Cells from fen1-/- blastocysts show increased apoptotic cell death after ionizing radiation treatment, and chicken cells lacking the fen1 gene are hypersensitive to DNA alkylating agents, e.g. methylmethane sulfonate (MMS) and N-methyl-N'-nitro-N-nitrosoguanidine (MNNG), as well as hydrogen peroxide.
NIH Chemical Genomics Center [NCGC]
NIH Molecular Libraries Probe Centers Network [MLPCN]
Assay Submitter (PI): David Wilson, National Institute of Aging
Three uL of reagents (buffer in column 3 and 4 as negative control and 10 nM FEN1 in columns 1, 2, and 5-48) were dispensed into 1,536-well black solid-bottomed plate. Compounds (23 nL) were transferred via Kalypsys pin tool equipped with 1536-pin array (10 nL slotted pins, V&P Scientific, San Diego, CA). The plates were then incubated for 15 min at room temperature, and 1 uL substrate (50 nM final concentration) were added to start the reaction read twice at 0 min read and 15 min on ViewLux reader. Throughout the screen, reagent bottle and all liquid lines were chilled and made light-tight to minimize reagent degradation. All screening operations were performed on a fully integrated robotic system (Kalypsys, San Diego, CA) containing one RX-130 and two RX-90 anthropomorphic robotic arms (Staubli, Duncan, SC). Library plates were screened starting from the lowest and proceeding to the highest concentration, and a "double-dipping" step of the highest concentration was required to access higher concentrations of compounds. Vehicle-only plates, with DMSO being pin-transferred to the entire column 5-48 compound area, were inserted uniformly at the beginning and the end of each library in order to monitor for and record any shifts in the background, which can be affected by reagent dispensers or loss in enzyme activity overtime. Screening data was corrected, normalized, and concentration-effect relationships were derived by using publicly-available curve fitting algorithms developed in-house (http://ncgc.nih.gov/pub/openhts). A four parameter Hill equation was fitted to the concentration-response data by minimizing the residual error between the modeled and observed responses.
Also: nearly all actives have a fitted effect of over 65% in size.
Potency is read from the fitted curve at half-maximal effect.

Row | SMILES | Potency
1 | OC(CBr)CN1CCCCC1 (stereo not given) | inactive
2 | COc1ccccc1Nc1cc(C(=O)NCCCN(C)C2CCCCC2)c2ccccc2n1 | inactive
3 | C[C@]12CC[C@H](O)CC1=CCC1C2CC[C@@]2(C)C1CC[C@@H]2NC(=O)CCC(=O)O (stereo not given in full) | inactive
4 | CCCCNC(=O)Cn1c(SCc2cccc(Cl)c2)nc2ccncc21 | inactive
5 | CCOC(=O)COc1cc(OCC(=O)OCC)c2c(=O)cc(-c3ccccc3)oc2c1 | inactive
6 | CCOc1cc(C(=O)O)ccc1OCCOc1ccccc1 | inactive
7 | O=[N+]([O-])c1ccc(S(=O)(=O)N2CCN(c3nc(-c4ccccc4)nc4ccccc34)CC2)cc1 | inactive
8 | CC(=O)OC1CCC2(C)C(=CCC3C4CC(=O)N(O)C(=O)C4(C)CCC32)C1 (stereo not given) | 3.16 µM (active)
9 | S=c1[nH]nc(-c2cc(-c3ccccc3)n[nH]2)n1/N=C/c1c2ccccc2cc2ccccc12 | 39.8 µM (active)
10 | Cc1cccc(-c2nnc(SC(C)C(=O)Nc3ccccc3)n2C)c1 (stereo not given) | inactive
11 | CCc1c(C)nc2c(OC)cccc2c1Cl | inactive
12 | Brc1cccc[n+]1Cc1cccc(C[n+]2ccccc2Br)c1 | inactive
13 | CC(=O)Nc1cccc(C(=O)OCC(=O)c2ccc3c(c2)OCO3)c1 | inactive
14 | CNCCCOc1cc2nc(N3CCCN(C)CC3)nc(NC3CCN(C)CC3)c2cc1OC | 22.4 µM (active)
15 | CC(=O)c1ccc[n+](C(C)CCC(C)[n+]2cccc(C(C)=O)c2)c1 (stereo not given) | inactive
16 | CC1(C)Cc2ccccc2-c2c[nH]c(=O)n21 | inactive
17 | CC(C)(C)C1CCC(NC(=O)c2cnn3c2NC(=C2CC2)C=C3C(F)F)CC1 (stereo not given) | inactive
18 | CC1(OC(=O)CCc2ccccc2)C(=O)C=C2C=C(c3ccc(C#N)cc3)N(CCc3ccccn3)C=C2C1=O (stereo not given) | inactive
19 | O=C1C(Cl)=C(Oc2ccccc2)C(=O)c2ccccc21 | 56.2 µM (active)
20 | CC1(OC(=O)C2CCCC2)C(=O)C=C2C=C(c3ccc(C#N)cc3)OC=C2C1=O (stereo not given) | 20 µM (active)
21 | Cc1ccc(-c2nnc(Nc3ccc(C(=O)N(C)C)cc3)c3ccccc23)cc1S(N)(=O)=O | inactive
22 | CCOC(=O)c1[nH]c2ccc(OC)cc2c1NC(=O)N1CCOCC1 | inactive

Row | SMILES | Potency
23 | COc1ccc(OC)c(NC(=O)C2CCCN(S(=O)(=O)c3ccc4c(c3)CCCC(=O)N4)C2)c1 (stereo not given) | inactive
24 | CC[n+]1cc(C)ccc1/C=C/c1ccc(N(C)C)cc1 | inactive
25 | O=C(O)C(c1ccccc1)N1C(=O)/C(=C\c2ccc(-c3cccc(Cl)c3)o2)SC1=S (stereo not given) | 17.8 µM (active)
26 | CCCC(=O)N1CCN(c2nc3c(OC)ccc(C)c3s2)CC1 | inactive
27 | Cc1sc2nc(CSCC(=O)NC3CCCCC3)[nH]c(=O)c2c1C | inactive
28 | CC1CC(C)CN(c2oc(-c3ccc(OCc4ccc(Cl)cc4)cc3)nc2C#N)C1 (stereo not given) | inactive
29 | Cc1ccc2ccc3c(c2n1)NS(=O)(=O)c1ccccc1-3 | inactive
30 | Cc1nc([N+](=O)[O-])cn1CC(=O)Nc1ccc2c(c1)OCO2 | inactive
31 | CN(CCC#N)c1ccc(C=O)cc1 | inactive
32 | CCC1(C)Cc2c(sc3[nH]c(=S)n(Cc4ccccc4)c(=O)c23)CO1 (stereo not given) | inactive
33 | COc1nc(N=C(N)N)nc2c(C)cccc12 | 39.8 µM (active)
34 | C=CCNC(=O)c1ccc2nc(-c3ccco3)c(-c3ccco3)nc2c1 | inactive
35 | Clc1cccc[n+]1CCCC[n+]1ccccc1Cl | 79.4 µM (active)
36 | CO[C@H]1O[C@@H]2O[C@@]3(C)CC[C@@H]4[C@@H](C)CC[C@@H]([C@H]1C)[C@@]24OO3 | inactive
37 | CCc1cnc2c(c1SCC(=O)c1ccccc1)c(=O)n(C)c(=O)n2C | inactive
38 | CO/N=C/c1ccc(N2CCN(C(=O)c3cccc(Cl)c3)CC2)c([N+](=O)[O-])c1 | inactive
39 | OC[C@@H]1O[C@H](n2cnc3c(SCc4ccccc4)ncnc32)[C@H](O)[C@H]1O | inactive
40 | COC(=O)c1ccccc1NS(=O)(=O)c1ccc2[nH]c(=O)[nH]c2c1 | inactive
41 | COc1c(O)cc2oc(-c3ccc(O)c(O)c3)cc(=O)c2c1O | 17.8 µM (active)
42 | COc1ccc(C2Nc3ccc(NC(=O)COC(C)=O)cc3C(=O)N2Cc2ccccc2)cc1COc1ccc(NC(C)=O)cc1 (stereo not given) | inactive
43 | Cc1cc[n+](C2CCCCC2)cc1 | inactive
44 | Cc1[nH]c2ccccc2c1C(=O)C(=O)N(C)c1ccccc1 | inactive

Row | SMILES | Potency
45 | c1ccc(CSc2nnc(-c3ccco3)c(-c3ccco3)n2)cc1 | 56.2 µM (active)
46 | CC1=NN(c2ccc(Cl)c(C(=O)O)c2)C(=O)/C1=C/c1ccc(-c2ccccc2[N+](=O)[O-])o1 | 28.2 µM (active)
47 | Cc1ccc(Cl)cc1NC(=O)/C(C#N)=C\c1cn(Cc2ccc(F)cc2)c2ccccc12 | 89.1 µM (active)
48 | Cc1nc(/N=C(\N)NC(=O)NC2CCCCC2)nc2ccccc12 | inactive
49 | COc1cc2[nH]c(C)c(CCN3CCN(c4ccccc4)CC3)c2cc1OC | inactive
50 | Cc1cc(C)c2nc3nc(C)cc(C)c3c(N)c2c1 | 39.8 µM (active)
51 | C#CCOCCOCCOCCNc1nc(N2CCN(C(=O)CCCCCCCCCCNC(=O)Cn3cc(CCCCCN)nn3)CC2)nc(N2CCN(C(=O)CCCCCCCCCCNC(=O)[C@H](CO)n3cc(CCCSC)nn3)CC2)n1 | 39.8 µM (active)
52 | C[C@@H]1CC[C@@]2(OC1)O[C@H]1C[C@H]3[C@@H]4CC=C5C[C@@H](O)[C@H](O)C[C@]5(C)C4CC[C@]3(C)[C@H]1[C@@H]2C (stereo not given in full) | inactive
53 | COc1ccc(Cn2c(=O)[nH]c3cc(C(=O)N4CCN(C(=O)c5ccco5)CC4)ccc3c2=O)cc1 | inactive
54 | CC1CCCN(C(=O)c2cc(-c3ccco3)nc3ccccc23)C1 (stereo not given) | inactive
55 | NS(=O)(=O)c1ccc(NC(=O)CSc2nnc3c(n2)[nH]c2ccccc23)cc1 | inactive
56 | O=C(COC(=O)c1ccc(O)cc1O)NC(=O)c1ccccc1 | inactive
57 | CN(CCOc1ccccc1)C(=O)c1cc(-c2ccco2)nc2ccccc12 | inactive
58 | CCCCC(CCCC)c1ccc(C=Nc2ccc(/C=C/c3ccnc4ccccc34)cc2)cc1 | inactive
59 | O=C(c1ccc2c(=O)n(Cc3ccco3)c(=S)[nH]c2c1)N1CCCC1 | inactive
60 | COc1ccc(Nc2cc(C(=O)NCCCN(C)c3ccccc3)c3ccccc3n2)c(OC)c1 | inactive
61 | COc1ccc(Cl)cc1NC(=O)CCn1c(=O)c2cccn2c2ccccc21 | inactive
62 | CCN(CC)/[N+]([O-])=N/OCOC(=O)Cc1c(C)n(C(=O)c2ccc(Cl)cc2)c2ccc(OC)cc12 | inactive
63 | O=C(NNC(=O)c1ccccc1O)c1ccccc1O | inactive
64 | Cc1ccc(Cn2cnc3c(cnn3C(C)(C)C)c2=O)c(F)c1 | inactive
65 | O=[N+]([O-])c1c(NCCO)cc(Sc2nc3ccccc3s2)c2nonc12 | 44.7 µM (active)
